This is part of a sample that, as a whole, favours compounds with a hit. Of some 79,000 tested, about 15% had one in any assay. Cut-off read from the data, not from the text of the source: active = growth inhibition above about 70%; inactive = the rest.
How the values were obtained:
[1] = NCI Yeast Anticancer Drug Screen. Data for the rad50 strain (AID 155);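 note: 0% = growth of vehicle-only cultures of the same strain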; conditions: S. cerevisiae rad50 strain growth inhibition; at 50.0 µM; stronger effect = higher value
In short: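 Inhibition values express reduced yeast growth in compound-treated cultures relative to vehicle-treated controls.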

[2] = NCI Yeast Anticancer Drug Screen. Data for the mec2-1 strain (AID 157); conditions: S. cerevisiae mec2-1 strain, at 50.0 µM, stronger effect = higher value
In short: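 Yeast mec2-1 mutant treated with compound. Readout: growth inhibition vs vehicle controls.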

[3] = NCI Yeast Anticancer Drug Screen. Data for the sgs1 mgt1 strain (AID 161);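 note: 0% = growth of cultures given vehicle only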; conditions: S. cerevisiae sgs1 mgt1 strain, at 50.0 µM, stronger effect = higher value
In short: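 Inhibition of yeast growth, normalised to vehicle-treated controls, is reported for a strain bearing genetic alterations in DNA damage repair.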

[4] = NCI Yeast Anticancer Drug Screen. Data for the cln2 rad14 strain (AID 165);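 note: 0% = growth equal to vehicle treated cultures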; conditions: S. cerevisiae cln2 rad14 strain, at 50.0 µM, stronger effect = higher value
In short: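 cln2 rad14 yeast strain; compound exposure; growth inhibition read vs vehicle controls.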

[5] = NCI Yeast Anticancer Drug Screen. Data for the bub3 strain (AID 167); conditions: S. cerevisiae bub3 mutant strain, at 50.0 µM, stronger effect = higher value
In short: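 Steps: expose the mutant yeast strain to compound; grow alongside vehicle-treated cultures; measure growth; express inhibition against the vehicle cultures.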

[6] = NCI Yeast Anticancer Drug Screen. Data for the mlh1 rad18 strain (AID 175); conditions: S. cerevisiae mlh1 rad18 strain growth inhibition; at 50.0 µM; stronger effect = higher value
In short: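 Yeast w/ defined DNA-repair lesions; compound exposure; growth vs vehicle controls → % inhibition.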

Measured: growth inhibition

O=NN(CCCl)C(=O)N[C@H]1CCC[C@@H](O)C1
inactive: [1] 5.85% | [2] -3.35% | [3] -6.2% | [4] -42.9% | [5] -15.2% | [6] 6%

OC1CCCCC1OC1CCc2ccccc2C1 (stereo not given)
inactive: [1] 19.1% | [2] 19.5% | [3] -5.25% | [4] 29.9% | [5] 50% | [6] 33.1%

CN(C)S(=O)(=O)c1nc2nc[nH]c(=O)c2[nH]1
inactive: [1] -3.2% | [2] -20.4% | [3] -3.8% | [4] -15.9% | [5] -8.55% | [6] -22.9%

O=C1OC(=O)C2C3C=CC(CC3)C12 (stereo not given)
inactive: [1] -1.35% | [2] 4% | [3] -13.3% | [4] -65% | [5] -31.1% | [6] -0.1%

CC(C)(C)CC(C)(C)c1ccc(OCCOc2ccc(C(=O)NCCNC(=O)c3ccc4ccccc4c3O)cc2N)cc1
inactive: [1] -13% | [2] -5.25% | [3] 3.85% | [4] 26.4% | [5] -7.1% | [6] -16.6%

COC(=O)c1ccccc1C1CN=NC12Cc1cc(C)ccc1C2=O (stereo not given)
inactive: [1] -3.25% | [2] 14.2% | [3] -10.4% | [4] -34.4% | [5] -3.5% | [6] -14.8%

CC(=O)NCCCCN(CCCNC(C)=O)C(=O)CNS(=O)(=O)c1cccc2c(N(C)C)cccc12
inactive: [1] -11.2% | [2] -17.1% | [3] 16.2% | [4] 2% | [5] 17.6% | [6] -8.65%

COc1cc2cc[n+]3c(C)c4ccc(OC)c(OC)c4cc3c2cc1OC (tested in a mixture with another compound)
inactive: [1] -4.15% | [2] 17.2% | [3] -5.3% | [4] -10.8% | [5] -3.55% | [6] 6.65%

C=C1CCCCCCCCCCC1S(=O)c1ccccc1 (stereo not given)
inactive: [1] 14.5% | [2] 14.3% | [3] 4.15% | [4] -6.6% | [5] -5.4% | [6] 31.5%

O=C(O)CCNCCO
inactive: [1] -3.5% | [2] 13.4% | [3] 5.1% | [4] -18.6% | [5] 20.1% | [6] 2.45%

COCC1CCCCC1O (stereo not given)
inactive: [1] -9.95% | [2] 7.15% | [3] 3.05% | [4] 26.8% | [5] 18.1% | [6] -2.35%

C=C1C(=O)OC2CC(C)C3CC(OCCCl)OC(OCCCl)C3(C)CC12 (stereo not given)
inactive: [1] 13.8% | [2] 7.65% | [3] -3.05% | [4] 7.25% | [5] 5.65% | [6] -6.2%

C=CCNC(=S)NNC(=S)NCC=C
inactive: [1] 9.55% | [2] 34.1% | [3] 10.4% | [4] 3.6% | [5] -16.4% | [6] 22.2%

C[Si](C)(Cl)c1ccccc1
inactive: [1] -47.6% | [2] -27.4% | [3] -11.7% | [4] 17.4% | [5] -23.6% | [6] -18.4%

Cc1ccc(S(=O)(=O)NCCC(=O)O)cc1
inactive: [1] -1.75% | [2] -11.1% | [3] -9.65% | [4] -9.3% | [5] -3.3% | [6] -4.85%

O=C1c2ccccc2C(=O)N1CCCSc1ccccc1
inactive: [1] -10.2% | [2] -12.7% | [3] -21.9% | [4] -15.6% | [5] -32.4% | [6] -33.9%

COC(=O)c1cc2c(cc1CC1Cc3cc4c(cc3C1=O)CCC4)CCC2 (stereo not given)
inactive: [1] -16.1% | [2] -42.3% | [3] -10.4% | [4] 9.3% | [5] 19.6% | [6] 1.65%

CN(C)c1ccc(N=Cc2ccc(O)cc2)cc1
inactive: [1] 10.9% | [2] 0.55% | [3] -4.6% | [4] 2% | [5] 2.9% | [6] 7%

COC(=O)c1ccccc1C#CC#Cc1ccccc1C(=O)OC
inactive: [1] -5.25% | [2] -32.1% | [3] 4.6% | [4] 8.85% | [5] -2.4% | [6] -3.5%

O=C(O)c1ccc(S(=O)(=O)N=Nc2c(O)[nH]c3ccccc23)cc1
inactive: [1] -6.6% | [2] -5.2% | [3] -35% | [4] -1.15% | [5] -37% | [6] -7.45%

CC(=O)OC12c3ccccc3C(c3ccccc31)C1C(=O)N(c3ccccn3)C(=O)C12 (stereo not given)
inactive: [1] -23.6% | [2] -7.4% | [3] 5.9% | [4] 3.35% | [5] 9.9% | [6] 5.6%

COC1OCC(OS(C)(=O)=O)C(OS(C)(=O)=O)C1OS(C)(=O)=O (stereo not given)
inactive: [1] -22.5% | [2] -6.1% | [3] -26.1% | [4] -55.2% | [5] -1% | [6] -2.85%

CC(=O)c1ccc(N=C2c3ccccc3CN2c2ccc(C(C)=O)cc2)cc1
inactive: [1] 11.8% | [2] -13.6% | [3] -6.75% | [4] -10.6% | [5] -5.25% | [6] 4.5%

c1ccc(Cn2c(-c3ccccc3)c[n+]3ccccc23)cc1
inactive: [1] -11.4% | [2] -10.1% | [3] 5.35% | [4] -49.4% | [5] 10.3% | [6] -6.4%

CC(OCc1ccccc1)C(NC(=O)C1CSSCC(NC(=O)C(Cc2ccccc2)NC(=O)OCc2ccccc2)C(=O)NC(Cc2ccccc2)C(=O)NC(Cc2cn(C=O)c3ccccc23)C(=O)NC(CCCCNC(=O)OCc2ccccc2)C(=O)NC(C(C)OCc2ccccc2)C(=O)N1)C(N)=O (stereo not given)
inactive: [1] -10.7% | [2] 0.7% | [3] -4.75% | [4] 21.1% | [5] 23.8% | [6] -3%

COc1cccc(/C=C\C(=O)c2ccccc(=O)c2O)c1OC
inactive: [1] 34.5% | [2] 23.4% | [3] 36.8% | [4] -5.4% | [5] 40.5% | [6] 40.9%

CCc1c(Cl)c(Cl)c(Cl)c(Cl)c1Cl
inactive: [1] 2.95% | [2] 2.35% | [3] 4.15% | [4] -42.5% | [5] -2.9% | [6] 13.8%

COC(=O)C1(CC(=O)c2ccncc2)NC(=S)NC(=O)C1C#N (stereo not given)
inactive: [1] 2% | [2] -11.8% | [3] -19.1% | [4] -22.4% | [5] -22.8% | [6] -5.75%

OCCNc1ncnc2ccccc12
inactive: [1] -16.6% | [2] -1.7% | [3] 4.35% | [4] -4.7% | [5] 6.15% | [6] -18.9%

CC(=O)[C@H]1CC[C@H]2[C@@H]3CC(=O)C4=CC(=O)CC[C@]4(C)[C@H]3C(=O)C[C@]12C
inactive: [1] 11.3% | [2] -12.2% | [3] 11.2% | [4] -25.6% | [5] 0.45% | [6] -4.9%

Cc1ccc(NC(=O)CCSC(=O)Nc2ccc(C)cc2)cc1
inactive: [1] -1.2% | [2] -2.65% | [3] -7.05% | [4] 21.2% | [5] 8.1% | [6] 7.9%

CCOC(=O)/C(C#N)=N/Nc1ccc(S(=O)(=O)NC(C)=O)cc1
inactive: [1] -16.6% | [2] -10.5% | [3] 5.8% | [4] 11.5% | [5] -2.95% | [6] -4.4%

CCN(CC)CCn1c(C(C)(C)C)nc2ccccc21
inactive: [1] -9.15% | [2] -20.8% | [3] -24.1% | [4] -6.25% | [5] -15.8% | [6] -10.9%

COc1ccc(C2OC3=C(Nc4ccc([N+](=O)[O-])cc4N3)C2=O)cc1 (stereo not given)
inactive: [1] -7.25% | [2] -19.3% | [3] -16.8% | [4] -5.35% | [5] -37.9% | [6] -5.8%

CC1CCC(C(C)(C)O)CC1O (stereo not given)
inactive: [1] -12.9% | [2] 2.05% | [3] 0.9% | [4] -9.05% | [5] -16.8% | [6] -7.55%

O=C(/C=N\O)c1ccncc1
inactive: [1] -13.8% | [2] -16.9% | [3] -30.8% | [4] -16.1% | [5] -8.65% | [6] -35.7%

CC(C)Oc1ccc(CCOC(=O)Nc2cccc3ccccc23)cc1
inactive: [1] -0.5% | [2] 0.85% | [3] 2% | [4] 6.65% | [5] 3.8% | [6] 9.5%

CCCN(CCCC(NC(C)=O)C(=O)NCc1ccccc1)C(=O)NC (stereo not given)
inactive: [1] -11.1% | [2] -18.8% | [3] -28.4% | [4] 1.2% | [5] -4.65% | [6] -45.3%

CC(=O)NC1c2ccccc2C(C)(C)C12CCC1(CC2)OCCO1 (stereo not given)
inactive: [1] -33.5% | [2] -17.1% | [3] -4.8% | [4] 0.05% | [5] -3.8% | [6] -40.8%

CCOc1ccc(/C=C2\C=Nc3ccccc32)cc1
inactive: [1] -3.75% | [2] -10.8% | [3] 3.2% | [4] 6.7% | [5] 16.1% | [6] -5.4%

— PubChem BioAssay (NCI)
